Where a name gives a salt, the structure may show the parent alone. ± gives the standard deviation of the averaged measurements.

The test has as its system Toxoplasma gondii RH (in HFF). The experiment in a line: parasite growth relative to the screen mean (all compounds = 100%); higher = less inhibition of parasite growth. The following applies: 5 µM; 72 h; oxygen 21 %. An outline of the steps:
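Growth values are relative to the mean of the whole screen and averaged over duplicate screens, with all compounds together set to 100%. Parasites (RH β-Gal–GFP Toxoplasma, MOI 1:5) were added within 2 h of pinning compounds at 5 µM final onto confluent human foreskin fibroblasts and grown 72 h at 21% O2. Parasite number came from CPRG β-Gal readings against in-plate standard curves.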
As for `CN(C)c1nc(N)c(C(=O)Nc2cccnc2)nc1Cl` [ACDPP hydrochloride], the parasite growth is 88.7 ± 3%.
The result for `CC(C)[C@H](CO)Nc1nc(Nc2ccc(C(=O)O)c(Cl)c2)c2ncn(C(C)C)c2n1` [Purvalanol B] reads 141 ± 2.9%; that for `Cc1cc(C)cc(C(=O)N(C)[C@H](Cc2ccc(-c3ccccc3)cc2)C(=O)N[C@@H](Cc2c[nH]c3ccccc23)C(=O)O)c1`, 146 ± 20%.
In turn, `NS(=O)(=O)c1nn2cc(-c3ccccc3)nc2s1` returned a parasite growth of 108 ± 28%.
On to `O=c1c(-c2ccc(O)cc2)coc2cc(O)cc(O)c12` [Genistein], for which the parasite growth amounted to 148 ± 28%.
With `CCOC(=O)[C@H](CCc1ccccc1)N[C@@H](C)C(=O)N1Cc2cc(OC)c(OC)cc2C[C@H]1C(=O)O` [Moexipril hydrochloride] the figure was 63.9 ± 14%; with `CNCC[C@@H](Oc1ccccc1C)c1ccccc1` [Tomoxetine hydrochloride], 85.9 ± 8.6%.
The result for `Clc1cccc(Nc2nnc(-c3ccccc3)c3ccccc23)c1` reads 143.2 ± 1.4%; that for `CC(C)N1Cc2cc(S(C)(=O)=O)ccc2N(CCN2CC=C(c3c[nH]c4cc(F)ccc34)CC2)S1(=O)=O`, 181 ± 36%.
With `CCOc1ccccc1OC(c1ccccc1)C1CNCCO1` (centres undefined) [Reboxetine mesylate] the figure was 102 ± 5.2%; with `Cc1cccc(C)c1OCC(C)N` (centres undefined) [Mexiletine hydrochloride], 141.59 ± 0.025%.
For `O=C(O)CCc1ccc(NCc2cccc(Oc3ccccc3)c2)cc1`, the parasite growth was 198 ± 12%.
The result for `NC(=O)CNCCC(c1ccccc1)c1ccccc1` [N20C hydrochloride] reads 71.4 ± 14%; that for `CC(=O)N(OCc1ccccc1)[C@H]1c2cc(C#N)ccc2OC(C)(C)[C@H]1O`, 112 ± 33%.
With `O=C(CCCN1CCC(O)(c2ccc(Cl)cc2)CC1)c1ccc(F)cc1` [Haloperidol hydrochloride] the figure was 134 ± 39%; with `CN(C)CCCCSC(=N)N`, 93.3 ± 15%; with `Cc1[nH]c(/C=C2\C(=O)Nc3ccccc32)c(C)c1CCC(=O)O`, 102 ± 8.8%.
With `CC(C)(C)c1ccc(S(=O)(=O)/C=C/C#N)cc1` the figure was 127 ± 30%; with `C[C@H](NC(=O)c1sccc1OCc1ccc(Cl)cc1)c1ccccc1`, 38.7 ± 22%; with `O=c1cc(-c2ccc(O)cc2)oc2cc(O)cc(O)c12` [Apigenin], 102 ± 21%.
For `CCN(Cc1ccncc1)C(=O)C(CO)c1ccccc1` (centres undefined) [Tropicamide], the parasite growth came out at 111 ± 11%.
The result for `O=C1c2ccccc2S(=O)(=O)N1CCCCN1CCN(c2ncccn2)CC1` [Ipsapirone] reads 160 ± 46%.
The result for `COc1ccc(CCCOC(Cn2ccnc2)c2ccc(OC)cc2)cc1` (centres undefined) reads 95.6 ± 24%; that for `CC[N+](CC)(CC)CC(=O)Nc1c(C)cccc1C` [QX 314 bromide], 63.6 ± 9.3%; that for `NC1CCN(c2cccc(Cl)n2)CC1`, 141 ± 23%.
With `C/C=C1\C(=O)C[C@H]2[C@@H]3CCC4=CC(=O)CC[C@]4(C)[C@H]3CC[C@]12C` [Guggulsterone] the figure was 90.6 ± 26%.
In turn, `NC(=O)CCCCn1ccc(NC(N)=NCC(F)(F)F)n1` came in with a parasite growth of 95.1 ± 10%.
With `COc1cc2nc(N3CCN(C(=O)C4CCCO4)CC3)nc(N)c2cc1OC` (centres undefined) [Terazosin hydrochloride] the figure was 122 ± 12%; with `N=C(N)N/N=C/c1c(Cl)cccc1Cl` [Guanabenz acetate], 99.52 ± 0.3%; with `COc1ccc([C@H]2CNC(=O)C2)cc1OC1CCCC1` [(S)-(+)-Rolipram], 116 ± 30%.
With `O=C(O)Cc1nn(Cc2ccc(Br)cc2F)c(=O)c2ccccc12` [Statil], the parasite growth was found to be 91.7 ± 26%.
The result for `CCc1c2c(nc3ccc(OC(=O)N4CCC(N5CCCCC5)CC4)cc13)-c1cc3c(c(=O)n1C2)COC(=O)[C@]3(O)CC` reads 59.8 ± 11%.
The result for `O=C1NC(=O)c2cc(Nc3ccc(F)cc3)c(Nc3ccc(F)cc3)cc21` reads 171 ± 51%; that for `O=c1cc(-c2ccccc2)oc2cc(O)c(O)c(O)c12` [Baicalein], 173 ± 30%.
The result for `Brc1c(NC2=NCCN2)ccc2nccnc12` reads 128 ± 24%; that for `COc1ccc(NC(=O)c2cc(OCCCN(C)C)nn2Cc2ccccc2)cc1` [CFM 1571 hydrochloride], 106 ± 4.8%.
For `CC(C)NCC(O)COc1cccc2[nH]ccc12` (centres undefined) [Pindolol], the parasite growth stood at 148 ± 24%.
With `COc1cc2nc(N3CCN(C(=O)c4ccco4)CC3)nc(N)c2cc1OC` [Prazosin hydrochloride] the figure was 73.4 ± 17%; with `O=C(NCCNCC(O)COc1ccc(O)cc1)N1CCOCC1` (centres undefined) [Xamoterol hemifumarate], 117 ± 12%.

Values taken from the supplement of paper PMC4894684.
